Drawing on PubChem BioAssay, this text covers inhibition for 40 molecules.

Unmarked numbers belong to inactive results. The source made the active and inactive calls. Rule as the data show it, unless noted: active = inhibition above about 44%; inactive = the rest. Numbered stars: 1 amine (or outer) side, 2 acyl side, 3 side chain; on linkers, the order of the positions; unused ones are H or OH. Bridge positions count the residues as written; N and C are the ends. Square brackets hold non-standard residues; d marks the D form. Peptide text beside a SMILES is read from it. ξ: configuration not given here. X1 = CC[C@H](CCC[C@@H](O)[C@@H](C)C(=O)O[C@H](C)[C@@H](C)C/C=C(C)/C(=C\C(=O)[*:1])OC)O[*:2]; NMeξIle = CC[C@H](C)C(NC)C(=O)O; NMeV = CN[C@H](C(=O)O)C(C)C; NMeS = CN[C@@H](CO)C(=O)O

Steroidogenic factor 1 (Homo sapiens), sequence (Q13285 whole entry, looked up): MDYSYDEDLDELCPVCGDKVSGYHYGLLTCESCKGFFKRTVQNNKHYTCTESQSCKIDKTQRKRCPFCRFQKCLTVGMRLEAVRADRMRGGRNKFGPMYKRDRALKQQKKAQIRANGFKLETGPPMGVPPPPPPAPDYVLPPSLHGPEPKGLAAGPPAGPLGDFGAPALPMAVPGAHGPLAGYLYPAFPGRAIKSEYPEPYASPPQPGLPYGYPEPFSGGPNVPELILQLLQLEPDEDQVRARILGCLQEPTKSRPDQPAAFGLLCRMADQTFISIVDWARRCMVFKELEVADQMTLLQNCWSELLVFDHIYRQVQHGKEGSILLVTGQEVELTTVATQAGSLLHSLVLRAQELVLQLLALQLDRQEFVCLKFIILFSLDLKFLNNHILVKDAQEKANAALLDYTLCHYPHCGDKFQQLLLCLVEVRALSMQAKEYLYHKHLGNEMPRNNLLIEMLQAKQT

One test has as its target Steroidogenic factor 1 (Homo sapiens) (UniProt Q13285). Briefly: SF1 (NR5A1) inverse agonists, counter-screen for LRH-1 inverse agonist project, cell-based, luminescence, high throughput (AID 651614).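 Also: cells cotransfected with StAR promoter reporter and SF1 expression vector; 0% = vehicle on cells with receptor and 100% = vehicle on cells lacking receptor.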 As to conditions: cell-based SF1 luciferase reporter, at 3.6 µM, stronger effect = higher value.
Broadly, the inhibition is the relative decrease from the control value, in per cent. As to `CCC1(O)C(=O)OCc2c1cc1n(c2=O)Cc2cc3c(N)cccc3nc2-1` (stereo not given), the inhibition was 92.1% (active).

Take `CCCOC(c1ccccc1)(c1ccc(C(F)(F)F)cc1)C(Oc1nc(C)cc(C)n1)C(=O)O` (stereo not given): the inhibition is 90.2% (active).

As for `N=c1c2c(n(Cc3ccc(F)cc3)c3c1CCC3)CCC2`, the inhibition was 69% (active).

For the molecule `Cc1cc(/C=N/n2cnnc2)c(C)n1-c1ccc(OCc2ccc(Cl)cc2Cl)cc1`, the inhibition was 68.7% (active).

As for `CCN(CC)c1ccc2nc3ccc(N)cc3[n+](-c3ccccc3)c2c1`, the inhibition was 89.2% (active).

In the case of `Cc1ccc2[nH]c3nc(N/N=C/c4cccc(O)c4)nnc3c2c1`, the inhibition was 63.6% (active).

Regarding `CCCC(=O)NC(c1ccccc1Cl)c1ccc2cccnc2c1O` (stereo not given), the inhibition is 90.3% (active).

Turning to `CN(Cc1cnc2nc(N)nc(N)c2n1)c1ccc(C(=O)NC(CCC(=O)O)C(=O)O)cc1C(F)(F)F` (stereo not given), the inhibition was 49.1% (active).

Consider `O=[N+]([O-])c1ccc(Sc2cccc[n+]2[O-])c2nonc12`, for which the inhibition was 99.2% (active).

Take `COc1cc(C=NO)nc(-c2ccccn2)c1`: the inhibition is 76.9% (active).

`COc1ccc(Cn2c(-c3ccc(C)cc3)c[n+]3ccccc23)cc1`: the inhibition was 79.5% (active).

For `Cc1ccc(S(=O)(=O)/N=C2\C=C(Nc3ccc(O)cc3)C(=O)c3ccccc32)cc1`, the inhibition was 94.6% (active).

For `CC[n+]1c(C=C2C=C(C)OC(C)=C2)sc2ccccc21`, the inhibition is 85% (active).

As to `CCCCCn1c2c(c(=N)c3ccccc31)CCC2`, the inhibition was 83% (active).

Consider `CCOc1ccccc1O[C@H](c1ccccc1)[C@H]1CNCCO1`, for which the inhibition is 13.7%.

In the case of `COC(=O)C1=C(CN2CCCc3ccccc32)NC(=O)NC1c1ccc(F)cc1` (stereo not given), the inhibition was 63.3% (active).

For the molecule `CC(=NNC(=S)Nc1cccc(C)c1)c1ccccn1`, the inhibition was 92.4% (active).

For `CC(C)(C)N(Cc1ccc2c(c1)OCO2)C(=O)/C=C\S(=O)c1ccccc1` (stereo not given), the inhibition is 68.2% (active).

Turning to `COc1ccccc1-n1cc([C@@H]2C[C@H]3CN(c4ccccc4)C(=O)[C@]34CCCN24)cn1`, the inhibition was 19.5%.

As for `COc1ccc2cc3cc(C(=O)Nc4cc(OC)c(OC)c(OC)c4)oc3nc2c1`, the inhibition was 74.7% (active).

`CCCc1nc2c(=O)n(C)c(=O)nc-2n(C)n1`: the inhibition was 72.8% (active).

For the molecule `CC[C@@H]1CCC[C@@H](O)[C@@H](C)C(=O)O[C@H](C)[C@@H](C)C/C=C(C)/C(OC)=C\C(=O)N(C)C([C@@H](C)CC)C(=O)N(C)[C@@H](C(C)C)C(=O)N(C)[C@@H](COC)C(=O)N2CCC[C@H]2C(=O)N(C)[C@@H](C(C)C)C(=O)N2CCC[C@H]2C(=O)O1` (stereo not given in full) ([NMeξIle][NMeV][NMeS](Me)P[NMeV]P; linker N-C via X1), the inhibition was 94.8% (active).

On to `CC1(C)CC(N2CCN(Cc3ccccc3)CC2)=CC(=[N+]2CCCCC2)C1`, for which the inhibition was 86.3% (active).

As to `Cc1ccc(-c2cc3cccc[n+]3cc2-c2ccc(C)cc2)cc1`, the inhibition is 83.4% (active).

Turning to `CC(=O)NC(c1ccc(Cl)cc1)c1ccc2cccnc2c1O` (stereo not given), the inhibition is 91.2% (active).

For the molecule `CCN(CC)CCn1c2ccccc2c2cnc(N)c(C#N)c21`, the inhibition was 57.4% (active).

As to `C(=NNc1ccc2ccccc2n1)c1ccccn1`, the inhibition was 59.2% (active).

As for `CN(C)CCNc1ccc(CO)c2oc3ccc(O)cc3c(=O)c12`, the inhibition was 53.1% (active).

Consider `CCCCCc1ccc(OCCC[n+]2ccccc2)c(CCCCC)c1`, for which the inhibition was 68.1% (active).

With `COc1ccc(CCNc2ncnc3c2oc2ccccc23)cc1OC`, the inhibition is 58.1% (active).

As to `COc1ccccc1C(=O)Nc1nc2ccccc2s1`, the inhibition was 88% (active).

Consider `CC(NNC(=S)N1CCN(c2ccccn2)CC1)c1nccc2ccccc12` (stereo not given), for which the inhibition was 89.3% (active).

Take `COc1cc(NS(C)(=O)=O)ccc1Nc1c2ccccc2nc2ccccc12`: the inhibition is 52% (active).

As for `CN(C)c1cc[n+](CC(=O)c2ccc(-c3ccccc3)cc2)cc1`, the inhibition is 71.8% (active).

For `Cc1ccc2ccc3cccnc3c2n1`, the inhibition is 54.5% (active).

As to `CC1=NN(c2nc3ccccc3[nH]2)C(=O)C1Cc1ccccc1` (stereo not given), the inhibition was 88.7% (active).

As to `N=c1c2c(-c3ccccc3)c(-c3ccccc3)n(Cc3ccccc3)c2ncn1CCO`, the inhibition is 73.1% (active).

In the case of `COc1cccc(Cn2c(NCc3cccnc3)nc3c2c(=O)n(C)c(=O)n3C)c1`, the inhibition is 50.3% (active).

In the case of `CC(C)(O)C#Cc1ccc([C@@H]2C[C@H]3CN(c4ccccc4)C(=O)[C@]34CCCN24)s1`, the inhibition was 28.3%.

In the case of `O=C(N/N=C(\c1ccccc1)c1cccnc1)c1cccc(F)c1`, the inhibition is 85.7% (active).

Test system in the next test: not listed separately
Briefly: VP16 transactivation reporter inhibitors, counter-screen for LRH-1 inverse agonist project, cell-based, luminescence, high throughput (AID 651615; in the data active = inhibition above about 33%). The conditions noted are these: Gal4-VP16 luciferase reporter cells, at 3.6 µM, stronger effect = higher value. For orientation: The purpose of a counterscreen is to sort out artefacts and off-target activity.
In the case of `CCC1(O)C(=O)OCc2c1cc1n(c2=O)Cc2cc3c(N)cccc3nc2-1` (stereo not given), the inhibition is 79.6% (active).

As to `CCCOC(c1ccccc1)(c1ccc(C(F)(F)F)cc1)C(Oc1nc(C)cc(C)n1)C(=O)O` (stereo not given), the inhibition was 75.5% (active).

For `N=c1c2c(n(Cc3ccc(F)cc3)c3c1CCC3)CCC2`, the inhibition was 69.2% (active).

Take `Cc1cc(/C=N/n2cnnc2)c(C)n1-c1ccc(OCc2ccc(Cl)cc2Cl)cc1`: the inhibition was 62.3% (active).

As for `CCN(CC)c1ccc2nc3ccc(N)cc3[n+](-c3ccccc3)c2c1`, the inhibition was 92.6% (active).

For `Cc1ccc2[nH]c3nc(N/N=C/c4cccc(O)c4)nnc3c2c1`, the inhibition is 69.8% (active).

Consider `CCCC(=O)NC(c1ccccc1Cl)c1ccc2cccnc2c1O` (stereo not given), for which the inhibition was 83.2% (active).

For `CN(Cc1cnc2nc(N)nc(N)c2n1)c1ccc(C(=O)NC(CCC(=O)O)C(=O)O)cc1C(F)(F)F` (stereo not given), the inhibition was 21.3%.

Consider `O=[N+]([O-])c1ccc(Sc2cccc[n+]2[O-])c2nonc12`, for which the inhibition is 98.9% (active).

In the case of `COc1cc(C=NO)nc(-c2ccccn2)c1`, the inhibition is 45.7% (active).

For `COc1ccc(Cn2c(-c3ccc(C)cc3)c[n+]3ccccc23)cc1`, the inhibition is 74% (active).

Regarding `Cc1ccc(S(=O)(=O)/N=C2\C=C(Nc3ccc(O)cc3)C(=O)c3ccccc32)cc1`, the inhibition was 96% (active).

In the case of `CC[n+]1c(C=C2C=C(C)OC(C)=C2)sc2ccccc21`, the inhibition was 92.9% (active).

As to `CCCCCn1c2c(c(=N)c3ccccc31)CCC2`, the inhibition was 90.9% (active).

Take `CCOc1ccccc1O[C@H](c1ccccc1)[C@H]1CNCCO1`: the inhibition was 11.6%.

In the case of `COC(=O)C1=C(CN2CCCc3ccccc32)NC(=O)NC1c1ccc(F)cc1` (stereo not given), the inhibition is 4.51%.

As for `CC(=NNC(=S)Nc1cccc(C)c1)c1ccccn1`, the inhibition is 68.8% (active).

As for `CC(C)(C)N(Cc1ccc2c(c1)OCO2)C(=O)/C=C\S(=O)c1ccccc1` (stereo not given), the inhibition was 61.6% (active).

Consider `COc1ccccc1-n1cc([C@@H]2C[C@H]3CN(c4ccccc4)C(=O)[C@]34CCCN24)cn1`, for which the inhibition was 69.6% (active).

For the molecule `COc1ccc2cc3cc(C(=O)Nc4cc(OC)c(OC)c(OC)c4)oc3nc2c1`, the inhibition is 56.5% (active).

On to `CCCc1nc2c(=O)n(C)c(=O)nc-2n(C)n1`, for which the inhibition is 73.5% (active).

Consider `CC[C@@H]1CCC[C@@H](O)[C@@H](C)C(=O)O[C@H](C)[C@@H](C)C/C=C(C)/C(OC)=C\C(=O)N(C)C([C@@H](C)CC)C(=O)N(C)[C@@H](C(C)C)C(=O)N(C)[C@@H](COC)C(=O)N2CCC[C@H]2C(=O)N(C)[C@@H](C(C)C)C(=O)N2CCC[C@H]2C(=O)O1` (stereo not given in full) ([NMeξIle][NMeV][NMeS](Me)P[NMeV]P; linker N-C via X1), for which the inhibition is 93.1% (active).

As to `CC1(C)CC(N2CCN(Cc3ccccc3)CC2)=CC(=[N+]2CCCCC2)C1`, the inhibition is 74% (active).

Take `Cc1ccc(-c2cc3cccc[n+]3cc2-c2ccc(C)cc2)cc1`: the inhibition was 79.4% (active).

As to `CC(=O)NC(c1ccc(Cl)cc1)c1ccc2cccnc2c1O` (stereo not given), the inhibition is 87% (active).

As to `CCN(CC)CCn1c2ccccc2c2cnc(N)c(C#N)c21`, the inhibition was 74.8% (active).

With `C(=NNc1ccc2ccccc2n1)c1ccccn1`, the inhibition was -44.1%.

As for `CN(C)CCNc1ccc(CO)c2oc3ccc(O)cc3c(=O)c12`, the inhibition is 48.4% (active).

Turning to `CCCCCc1ccc(OCCC[n+]2ccccc2)c(CCCCC)c1`, the inhibition is 82.3% (active).

With `COc1ccc(CCNc2ncnc3c2oc2ccccc23)cc1OC`, the inhibition was 55.6% (active).

Take `COc1ccccc1C(=O)Nc1nc2ccccc2s1`: the inhibition is 75.6% (active).

For the molecule `CC(NNC(=S)N1CCN(c2ccccn2)CC1)c1nccc2ccccc12` (stereo not given), the inhibition was 61% (active).

In the case of `COc1cc(NS(C)(=O)=O)ccc1Nc1c2ccccc2nc2ccccc12`, the inhibition was 78.8% (active).

Turning to `CN(C)c1cc[n+](CC(=O)c2ccc(-c3ccccc3)cc2)cc1`, the inhibition was 67.9% (active).

As to `Cc1ccc2ccc3cccnc3c2n1`, the inhibition is 37.3% (active).

Turning to `CC1=NN(c2nc3ccccc3[nH]2)C(=O)C1Cc1ccccc1` (stereo not given), the inhibition is 83.6% (active).

Consider `N=c1c2c(-c3ccccc3)c(-c3ccccc3)n(Cc3ccccc3)c2ncn1CCO`, for which the inhibition was 77.4% (active).

Regarding `COc1cccc(Cn2c(NCc3cccnc3)nc3c2c(=O)n(C)c(=O)n3C)c1`, the inhibition was 62.8% (active).

With `CC(C)(O)C#Cc1ccc([C@@H]2C[C@H]3CN(c4ccccc4)C(=O)[C@]34CCCN24)s1`, the inhibition is 88.8% (active).

For `O=C(N/N=C(\c1ccccc1)c1cccnc1)c1cccc(F)c1`, the inhibition is 58.5% (active).
